TSHR ag: agonists of human thyroid stimulating hormone receptor. HEK293-CNG-TSHR cells (CNG channel as cAMP sensor), membrane potential dye, cAMP. 73,000 compounds, 0.48% hits. P16473. AID 926. Potency, µM (doses to about 57.1 µM), actives largely listed as activators; active means well fitted activation curve with a large enough effect in the main read-out, with a control signal flat, not every such curve was filed as active; inconclusive means small, poorly fitted or top-dose-only effect, or a change in a side signal; inactive means no such curve, though single readings can be large or run the other way; reference of the percent scale not stated here;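 further: the control signal comes from parental cells without the receptor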
Target sequence (P16473 whole entry, looked up): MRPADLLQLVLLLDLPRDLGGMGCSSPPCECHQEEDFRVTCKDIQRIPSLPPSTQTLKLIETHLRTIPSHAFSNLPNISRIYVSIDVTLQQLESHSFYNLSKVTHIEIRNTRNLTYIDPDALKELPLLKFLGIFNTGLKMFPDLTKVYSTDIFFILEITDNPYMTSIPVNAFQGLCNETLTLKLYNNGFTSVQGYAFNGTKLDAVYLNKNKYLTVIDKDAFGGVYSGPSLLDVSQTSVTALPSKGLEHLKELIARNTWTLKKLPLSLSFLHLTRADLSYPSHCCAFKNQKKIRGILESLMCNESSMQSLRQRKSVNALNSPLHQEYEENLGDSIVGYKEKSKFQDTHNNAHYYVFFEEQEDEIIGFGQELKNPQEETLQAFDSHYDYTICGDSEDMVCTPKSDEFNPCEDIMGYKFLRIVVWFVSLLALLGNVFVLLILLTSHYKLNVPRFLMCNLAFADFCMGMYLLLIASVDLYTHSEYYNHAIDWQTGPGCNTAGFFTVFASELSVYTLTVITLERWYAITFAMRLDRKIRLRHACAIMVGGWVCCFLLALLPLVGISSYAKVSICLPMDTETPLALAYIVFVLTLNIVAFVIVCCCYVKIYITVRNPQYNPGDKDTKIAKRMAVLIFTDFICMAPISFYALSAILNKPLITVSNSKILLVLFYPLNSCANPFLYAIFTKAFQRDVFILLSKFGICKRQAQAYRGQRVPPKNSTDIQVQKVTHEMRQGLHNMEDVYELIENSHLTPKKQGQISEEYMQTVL
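HEK 293 cells stably expressing TSHR and a cAMP-gated CNG channel; parental CNG-only cells as counterscreen. Cells preloaded 60 min with membrane potential dye plus 100 uM RO 20-1724, then compound 30 min; fluorescence read at 590 nm.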
HEK293 cAMP cs: counter-screen for TSHR agonists: cAMP increase in parental HEK293. 73,000 compounds, 2.5% hits. Potency, µM (titrated, usually from 57.1 µM), most hits filed as activators. parental HEK293 CNG cAMP sensor, membrane potential fluorescence; further: nearly all actives have a fitted effect of over 55% in size
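Counterscreen for endogenous-receptor signalling: CNG-channel HEK 293 cells report cAMP rise by membrane depolarization. After 60 min dye equilibration with 100 uM RO 20-1724, compounds incubated 30 min before bottom-read fluorescence at 590 nm.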
Imprint erasure: inducers of genomic imprint erasure in mouse ES cells. mouse ES Peg3-LacZ reporter, beta-gal luminescence, 40 h. Potency, µM (highest dose often 60.7 µM), hits mostly activators. 110,000 compounds, 0.02% hits. AID 1948
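Readout: BetaGlo luminescence (5 min, room temp) for LacZ from the normally silent maternal Peg3 allele in female Peg3LacZ-Neo ES cells. Cells 300/well, 40 h, 37C, 5% CO2. Data normalized per plate to negative controls.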
p53ts 39C kill: p53ts cell cytotoxicity, nonpermissive temperature; H1299-p53A138V viability at 39C, ATP luminescence, 24 h; Potency, µM (series often up to 46.1 µM), usual class: cytotoxic; 130,000 compounds, 1.5% hits; further: nearly all actives have a fitted effect of over 55% in size
p53ts 32C tox: cytotoxicity in p53ts cells at permissive temperature; H1299-p53A138V at 32C, ATP luminescence viability, 24 h; Potency, µM (doses to about 46.1 µM), actives largely listed as cytotoxic; 130,000 compounds, 0.93% hits; further: nearly all actives have a fitted effect of over 55% in size
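Viability by ATPlite luminescence after 24 h compound treatment (up to 46 uM) at the permissive 32C. Cells are H1299 carrying p53 A138V. Scale runs from DMSO basal to 100 uM tamoxifen as full kill; AC50 from Hill fits.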
IkB sig inh: IkB pathway inhibition in ABC-DLBCL cells. ABC-DLBCL IkBa-CBG/CBR dual luciferase ratio, 4 h; response scale: scaled: untreated 0%, proteasome inhibitor 100%. Potency, µM (series often up to 57.1 µM). 110,000 compounds, 0.04% hits; active means well fitted curve in the direction sought with a large enough effect in the signal ratio, not every such curve was filed as active; inconclusive means small, poorly fitted or top-dose-only effect, or a change in a side signal; the % refers to the signal ratio;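 further: the direction sought is a rising ratio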
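Curves were fitted separately to fusion (green), unfused (red) and ratio luminescence, then classed by r2, magnitude and activity. Cells: OCI-Ly3, 4 h compound plus doxycycline at 37C; 10 uM MG-132 defined full response.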
Hits are given with their value; [ ] = dose if it differs, or a comment. This is a sample that favours compounds with a hit; in the whole collection about 3.1% have one here. Unless noted, the call rests on the fitted dose curve; in most records, active means well fitted curve in the direction sought with a large enough effect; inconclusive means small, poorly fitted or top-dose-only effect, or another doubt; inactive means no such curve, though single readings can be large; an effect the other way counts as inactive or inconclusive.

What do the screens show for `O=C(NCc1ccco1)C(c1cccs1)N(C(=O)Cc1cccs1)c1ccccc1` (stereo not drawn)?
TSHR ag: inconclusive; HEK293 cAMP cs: 13µM; Imprint erasure: inactive; p53ts 39C kill: inactive; p53ts 32C tox: inactive; IkB sig inh: inconclusive

What do the screens show for `Cc1ccc(OCCSc2nc3ccccc3n2CC(=O)N2CCCCC2)cc1C`?
Imprint erasure: inactive[10.9 µM]; p53ts 39C kill: inactive; p53ts 32C tox: inactive; IkB sig inh: inconclusive

How did COc1ccccc1CNc1ncnc2c1nnn2Cc1ccccc1 do in these assays?
TSHR ag: inconclusive; HEK293 cAMP cs: 13µM; Imprint erasure: inactive; p53ts 39C kill: inactive; p53ts 32C tox: inactive; IkB sig inh: inconclusive

Results for COc1ccccc1NC(=O)N1CCN(c2nnc(C)c3c(C)n(-c4ccc(Cl)cc4)nc23)CC1 ?
Imprint erasure: inactive[10.9 µM]; p53ts 39C kill: inactive; p53ts 32C tox: inactive; IkB sig inh: inactive

How did Cc1ccc2nc(/C(C#N)=C/c3ccc(-c4ccc(F)cc4F)o3)[nH]c2c1 do in these assays?
Imprint erasure: inactive[10.9 µM]; p53ts 39C kill: 5µM; p53ts 32C tox: 6.3µM; IkB sig inh: inconclusive

What do the screens show for `Cc1cc(OCCn2cc(C(=O)c3cccs3)c3ccccc32)ccc1Cl`?
Imprint erasure: inactive[10.9 µM]; p53ts 39C kill: inactive; p53ts 32C tox: inactive; IkB sig inh: inconclusive

How did COCCn1nnnc1C(c1ccc(OC)cc1OC)N1CCN(c2ccccc2)CC1 (stereo not drawn) do in these assays?
TSHR ag: inactive; HEK293 cAMP cs: inactive; Imprint erasure: inactive; p53ts 39C kill: inactive; p53ts 32C tox: inactive; IkB sig inh: inactive

What do the screens show for `Cc1ccc(-n2ncc3c(N4CCN(Cc5ccccc5)CC4)ncnc32)cc1Cl`?
Imprint erasure: inactive[10.9 µM]; p53ts 39C kill: inactive; p53ts 32C tox: inactive; IkB sig inh: inconclusive

What do the screens show for `O=C(COc1ccc(F)cc1)Nc1ccccc1C(=O)OCc1cc(=O)n2nc(C3CC3)sc2n1`?
Imprint erasure: inactive[10.9 µM]; p53ts 39C kill: inactive; p53ts 32C tox: inactive; IkB sig inh: inconclusive

What do the screens show for `c1csc(-c2nnc(-c3ccc(N4CCOCC4)cc3)o2)c1`?
TSHR ag: inactive; HEK293 cAMP cs: inactive; Imprint erasure: inactive; p53ts 39C kill: 13µM; p53ts 32C tox: 13µM; IkB sig inh: inactive

Results for Cc1cc(OCC(=O)N2CCOCC2)ccc1NC(=O)C1CCCCC1 ?
TSHR ag: inactive; HEK293 cAMP cs: inactive; Imprint erasure: inactive; p53ts 39C kill: inactive; p53ts 32C tox: inactive; IkB sig inh: inactive

How did COc1ccc(/C=C\C(=O)Nc2ccccc2C(=O)O)cc1OC do in these assays?
TSHR ag: inactive; HEK293 cAMP cs: inactive; Imprint erasure: inactive; p53ts 39C kill: 13µM; p53ts 32C tox: 16µM; IkB sig inh: inconclusive

Results for COc1ccccc1C(=O)Nc1ccc2c(c1)OCCO2 ?
TSHR ag: inconclusive; HEK293 cAMP cs: inconclusive; p53ts 39C kill: 16µM; p53ts 32C tox: 16µM; IkB sig inh: inactive

How did CC1CCc2sc3c(c2C1)c1ncnn1c(=O)n3CC(=O)c1ccc(Br)cc1 (stereo not drawn) do in these assays?
TSHR ag: inconclusive; HEK293 cAMP cs: 16µM; Imprint erasure: inactive; p53ts 39C kill: inactive; p53ts 32C tox: inactive; IkB sig inh: inactive

Results for COc1ccccc1-c1cc(C(=O)N2CCc3ccccc3C2)no1 ?
TSHR ag: inactive; HEK293 cAMP cs: inactive; Imprint erasure: inactive; p53ts 39C kill: inactive; p53ts 32C tox: inactive; IkB sig inh: inconclusive

What do the screens show for `CCCCNC(=O)Nc1ccc(Br)cn1`?
TSHR ag: inactive; HEK293 cAMP cs: inactive; Imprint erasure: inactive; p53ts 39C kill: inactive; p53ts 32C tox: inactive; IkB sig inh: inconclusive

How did CCOc1ccc(NC(=O)c2nccnc2CO)cc1 do in these assays?
TSHR ag: inactive; HEK293 cAMP cs: inactive; Imprint erasure: inactive; p53ts 39C kill: 10µM; p53ts 32C tox: 13µM; IkB sig inh: inconclusive

How did Cc1cccc(N(C)C(=O)c2cc3cc4ccc(C)cc4nc3o2)c1 do in these assays?
TSHR ag: inconclusive; HEK293 cAMP cs: 10µM; Imprint erasure: inactive; p53ts 39C kill: inactive; p53ts 32C tox: inactive; IkB sig inh: inconclusive

Results for COc1cccc(OCc2nc3ccccc3n2Cc2ccccc2C)c1 ?
Imprint erasure: inactive[10.9 µM]; p53ts 39C kill: inconclusive; p53ts 32C tox: inactive; IkB sig inh: inconclusive

How did COCC(=O)/C=C1\Sc2ccccc2N1C do in these assays?
TSHR ag: inactive; HEK293 cAMP cs: inactive; Imprint erasure: inactive; p53ts 39C kill: inactive; p53ts 32C tox: inactive; IkB sig inh: inactive

What do the screens show for `CC1(C)Cc2c(sc(NC(=O)c3ccco3)c2C#N)CO1`?
TSHR ag: inactive; HEK293 cAMP cs: inactive; Imprint erasure: inactive; p53ts 39C kill: 13µM; p53ts 32C tox: 10µM; IkB sig inh: inactive

Results for COc1ccc(-n2ccnc2SCC(=O)Nc2ccccc2)cc1 ?
TSHR ag: inconclusive; HEK293 cAMP cs: 3.2µM; Imprint erasure: inactive; p53ts 39C kill: inactive; p53ts 32C tox: inactive; IkB sig inh: inactive

How did Cc1ccc(-n2nnc3c(=O)n(CC(=O)OCc4ccccc4)cnc32)cc1 do in these assays?
TSHR ag: inconclusive; HEK293 cAMP cs: 25.1µM; Imprint erasure: inactive; p53ts 39C kill: inactive; p53ts 32C tox: inactive; IkB sig inh: inactive

How did COc1cc(NC(=O)c2nc3ccccc3n(C)c2=O)cc(OC)c1OC do in these assays?
Imprint erasure: inactive[10.9 µM]; p53ts 39C kill: inactive; p53ts 32C tox: inactive; IkB sig inh: inconclusive

Results for CCc1ccc(NS(=O)(=O)c2ccc3[nH]c4c(c3c2)CCCCCC4)cc1 ?
Imprint erasure: inactive[10.9 µM]; p53ts 39C kill: 20µM; p53ts 32C tox: inactive; IkB sig inh: inactive

Results for Cc1ccc(-c2nnn(CC(=O)N(c3ccc(F)cc3)C(C(=O)NC(C)(C)C)c3ccco3)n2)o1 (stereo not drawn) ?
p53ts 39C kill: inactive; p53ts 32C tox: inactive

What do the screens show for `COc1ccccc1C(=O)N1CCN(c2ccccn2)CC1`?
TSHR ag: inactive; HEK293 cAMP cs: inactive; p53ts 39C kill: inactive; p53ts 32C tox: inactive

Results for CN(CC(=O)Nc1ccc(Cl)cc1F)S(=O)(=O)c1ccc2c(c1)n(C)c(=O)c(=O)n2C ?
Imprint erasure: inactive[10.9 µM]; p53ts 39C kill: inactive; p53ts 32C tox: inactive; IkB sig inh: inactive

What do the screens show for `CCCCOc1cccc(C(=O)N(Cc2cccs2)c2ccc(OC)cc2)c1`?
Imprint erasure: inactive[10.9 µM]; p53ts 39C kill: inactive; p53ts 32C tox: inactive; IkB sig inh: inconclusive

What do the screens show for `O=S(=O)(c1ccccc1)c1nc(-c2ccc(Cl)cc2Cl)oc1N1CCCCCC1`?
Imprint erasure: inactive[10.9 µM]; p53ts 39C kill: inactive; p53ts 32C tox: inactive; IkB sig inh: inconclusive

How did Cc1csc2nc(COC(=O)c3ccc(NC(=O)C(C)C)cc3)cc(=O)n12 do in these assays?
Imprint erasure: inactive[10.9 µM]; p53ts 39C kill: inactive; p53ts 32C tox: inactive; IkB sig inh: inactive

How did O=C(Nc1ccc(Cl)cn1)c1cc2ccccc2o1 do in these assays?
TSHR ag: inconclusive; HEK293 cAMP cs: inconclusive; Imprint erasure: inactive; p53ts 39C kill: inconclusive; p53ts 32C tox: 12.6µM; IkB sig inh: inconclusive

High-throughput results: PubChem BioAssay, National Center for Advancing Translational Sciences (NCATS)
